High-throughput results (PubChem)
The list is not random: actives were taken first. Their share in the collection is about 1.6%.
PPC-1+TRAIL kill – kills PPC-1 cancer cells in the presence of TRAIL; PPC-1 cells + TRAIL, ATPLite viability luminescence; cell killing (% activity), % at 4 µM or 5 µM; 0.41% of 220,000 active; AID 1443;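 active = cell killing above 50% in the first pass at 4 µM, then a duplicate retest at 5 µM averaging 50% or more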;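 also: plate controls were cells with TRAIL plus DMSO for no effect and medium-only wells lacking cells for full effect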
C8 TRAIL sens – sensitizes caspase-8 expressing cells to TRAIL. 1% of 360,000 active. AID 624354. inhibition (viability loss, TRAIL sensitization), % at 10 µM. NB7+C8 cells + TRAIL, ATPlite viability luminescence;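 active = compounds causing at least 50% loss of cell viability in the single-dose screen, relative to plate controls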
STAT3 inh – STAT3 signaling inhibition. inhibition, % at 5.5 µM. AID 862. 0.89% of 190,000 active. U3A cells, IL-6 STAT3-luciferase reporter, luminescence; host cell line lacks STAT1;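 active = inhibition above the mean inhibition across all screened compounds plus 3 SD, cut at about 44% in these data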;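 also: 0% = DMSO only wells and 100% = 100 µM nifuroxazide control wells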
STAT1 inh – STAT1 signaling inhibition; inhibition, % at 5.5 µM; 0.35% of 200,000 active; NIH 3T3 STAT1-luciferase reporter, IFN-gamma, luminescence; AID 920;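 active = inhibition above a set limit, the mean inhibition across all tested compounds plus 3 SD, cut at about 34% in these data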;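 also: 0% = IFN-gamma with DMSO and 100% = IFN-gamma with 300 µM nifuroxazide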
Platelet DG rel – modulates dense granule release in human platelets; inhibition, %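 (compounds screened at 7.5 µM in platelet-rich plasma)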; human platelet-rich plasma, SFLLRN dense granule ATP release, luminescence; 0.22% of 300,000 active; AID 1663;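 active = mean replicate score, as percent of positive control, at or above 50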
* hit, by the source's call.

Results for COc1ccc2nc3cc(Cl)ccc3c(Nc3cc(C(C)C)c(O)cc3C)c2c1 ?
PPC-1+TRAIL kill: 15; C8 TRAIL sens: 27; Platelet DG rel: 7

What do the screens show for `Cc1c(P(=S)(c2ccccc2)c2ccccc2)[n+]2ccccc2n1C/C=C/c1ccccc1`?
C8 TRAIL sens: 78*

How did CCOC(=O)CSc1nc2cc(C(=O)NCC3CCCO3)ccc2c(=O)n1Cc1ccco1 (centres undefined) do in these assays?
PPC-1+TRAIL kill: -13; C8 TRAIL sens: -16; STAT3 inh: 6; STAT1 inh: 2; Platelet DG rel: -3

How did COc1ccc(-c2cn3c(C)c(C(=O)Nc4cccc(NC(C)=O)c4)sc3n2)cc1 do in these assays?
PPC-1+TRAIL kill: -1; C8 TRAIL sens: 69*; STAT3 inh: 24; STAT1 inh: 1; Platelet DG rel: -1

Results for O=C(Nc1ccc2c(c1)OCCO2)c1ccccc1 ?
C8 TRAIL sens: 51*; Platelet DG rel: 29

How did c1ccc(CN2CCC3CC2c2c3cccc2N2CCOCC2)cc1 (centres undefined) do in these assays?
C8 TRAIL sens: -6

How did CC(C)c1nnc(NC(=O)c2c(O)c3cccc4c3n(c2=O)CCC4)s1 do in these assays?
PPC-1+TRAIL kill: 9; C8 TRAIL sens: 60*; STAT3 inh: 12; STAT1 inh: 1; Platelet DG rel: -19

What do the screens show for `CCCCN1C(=O)C(=O)NC[C@@H]1Cc1ccc(O)cc1`?
C8 TRAIL sens: 4

How did COc1cccc2sc3cc(C#Cc4ccccn4)ccc3c(=O)c12 do in these assays?
C8 TRAIL sens: 21

Results for COCCNC(=O)C1(C)CCCN(C(=O)c2cc(F)cc(F)c2)C1 (centres undefined) ?
C8 TRAIL sens: 1

How did Cc1ccc(C)c(NC(=O)c2cc(S(=O)(=O)N3CCOCC3)cn2C)c1 do in these assays?
C8 TRAIL sens: -13; Platelet DG rel: 111*

Results for CCCCNC(=O)c1onc(CSc2ccccc2CC)c1C(=O)O ?
PPC-1+TRAIL kill: -11; C8 TRAIL sens: -4; STAT3 inh: 120*; STAT1 inh: 3; Platelet DG rel: -3

Results for O=C(CCN1C(=O)c2ccccc2C1=O)Nc1ccc(-c2nc3ccccc3s2)cc1 ?
PPC-1+TRAIL kill: 1; C8 TRAIL sens: 69*; STAT3 inh: 2; STAT1 inh: -48; Platelet DG rel: 9

Results for CC(C)c1ccc(/C=C/C(=O)Nc2nncs2)cc1 ?
PPC-1+TRAIL kill: 29; C8 TRAIL sens: 74*; STAT3 inh: 18; STAT1 inh: -47; Platelet DG rel: -1

Results for CCOC(=O)C(=CNc1ccc(Cl)cn1)C(=O)OCC ?
PPC-1+TRAIL kill: 1; C8 TRAIL sens: -10; Platelet DG rel: 20

How did Cc1cc(SCn2nnc3ccccc3c2=O)nc2ccccc12 do in these assays?
PPC-1+TRAIL kill: -11; C8 TRAIL sens: 3; STAT3 inh: -1; STAT1 inh: -6; Platelet DG rel: -1

What do the screens show for `OC[C@H]1O[C@@H](n2cnc3c(Nc4ccccc4)ncnc32)[C@H](O)[C@@H]1O`?
PPC-1+TRAIL kill: 9; C8 TRAIL sens: -13; STAT3 inh: -4; STAT1 inh: -15; Platelet DG rel: 21

What do the screens show for `C#Cc1ccc(NC(=O)C2(C)CCN2C(=O)Cc2ccc(C(C)C)cc2)cc1` (centres undefined)?
C8 TRAIL sens: 52*

What do the screens show for `N/C(=N\C(=S)Nc1ccc2c(c1)OCO2)c1ccccc1`?
C8 TRAIL sens: -8

What do the screens show for `COc1cccc(NC(=O)c2ccc3c(c2)OCO3)c1`?
C8 TRAIL sens: 53*; Platelet DG rel: 12

Results for CC(C)Cn1nc(NC(=O)c2cccs2)c2cc3ccccc3nc21 ?
PPC-1+TRAIL kill: 7; C8 TRAIL sens: -17; Platelet DG rel: -3

How did CN(c1ccc(Cl)cc1)c1cc2c(c3c1ccn3C)C1CCC2O1 (centres undefined) do in these assays?
C8 TRAIL sens: 5

What do the screens show for `Cc1ccc(C)c(C(=O)Cn2ncc(Cl)c(Cl)c2=O)c1`?
PPC-1+TRAIL kill: 26; C8 TRAIL sens: 97*; STAT3 inh: 15; STAT1 inh: 16; Platelet DG rel: 6

How did Cc1c(CN(C)C)c2c(n1C)C(=O)c1ccc(Br)cc1-2 do in these assays?
PPC-1+TRAIL kill: 1; C8 TRAIL sens: -2; STAT3 inh: 8; STAT1 inh: 0; Platelet DG rel: 3

How did CCCCC1C(=O)N(c2ccccc2)N(c2ccc(O)cc2)C1=O (centres undefined) do in these assays?
C8 TRAIL sens: 57*
